Screens from PubChem.
Only some compounds are listed: those with a hit (about 22% of all), similar ones and a draw of the others.
CYP2C19 act = activators of human cytochrome P450 2C19 | P33261 | recombinant CYP2C19, luciferin-H EGE luminescence; hits give high values; 0 = fully inhibited enzyme, 1 = untreated enzyme | activation factor at 5 µM | 96,000 tested, under 10 active | AID 1025;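 active = activation factor of at least 2 at 5 µM in the primary screen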
Target sequence (P33261 whole entry, looked up): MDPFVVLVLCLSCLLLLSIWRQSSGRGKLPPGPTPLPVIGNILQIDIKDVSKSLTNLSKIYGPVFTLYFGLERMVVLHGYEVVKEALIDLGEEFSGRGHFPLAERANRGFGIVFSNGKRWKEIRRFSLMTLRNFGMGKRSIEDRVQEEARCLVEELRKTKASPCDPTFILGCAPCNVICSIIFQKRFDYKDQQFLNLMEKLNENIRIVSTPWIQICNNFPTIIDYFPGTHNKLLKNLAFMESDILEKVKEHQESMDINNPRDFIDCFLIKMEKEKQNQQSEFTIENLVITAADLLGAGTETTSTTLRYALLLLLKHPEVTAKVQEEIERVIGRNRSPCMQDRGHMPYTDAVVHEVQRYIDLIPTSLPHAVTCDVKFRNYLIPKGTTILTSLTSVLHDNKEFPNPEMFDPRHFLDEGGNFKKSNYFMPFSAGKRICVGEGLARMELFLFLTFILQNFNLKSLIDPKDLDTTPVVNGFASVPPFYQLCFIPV
E-sel TNF inh = blocks E-selectin expression induced by TNF alpha; HUVEC TNFa-induced E-selectin immunofluorescence, high content; 0.71% of 120,000 active; inhibition, % at 2 µM;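 active = inhibition above the batch mean plus 3 SD, and confirmed as a hit on visual image review, cut at about 43% in these data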
CYP2C9 activ = activators of human CYP2C9; P11712; recombinant CYP2C9, luciferin-H conversion, luminescence; hits give high values; factor 1 = untreated enzyme, 0 = blocked; activation factor at 5 µM; 1.4% of 96,000 active; AID 1024;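 active = activation factor of 2 or more for CYP2C9 at a 5 µM dose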
CYP2C19 inh = blocks human cytochrome P450 2C19; inhibition, % at 5 µM; 21% of 96,000 active; CYP2C19 Supersomes, luciferin-H EGE luminescence, 30 min; AID 778;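 active = CYP2C19 inhibition above a set limit at 5 µM in the primary screen, cut at about 50% in these data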
cytoskel mod = modifiers of cytoskeleton assembly | AID 836 | inhibition, % at 2 µM | 0.18% of 91,000 active | HUVEC TNFa F-actin phalloidin imaging, high content;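 active = inhibition above the batch mean plus 3 SD and confirmed as a hit by visual image inspection, cut at about 30% in these data, passing the limit was not always enough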
CYP2C9 inhib = human CYP2C9 inhibition; P11712; CYP2C9 Supersomes, luciferin-H conversion, luminescence; inhibition, % at 5 µM; 20% of 96,000 active; AID 777;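 active = blocking of liver enzyme CYP2C9 beyond about 50% at 5 µM, limit read from the data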
Of the large screens only hits and unclear results are named; the others gave an inactive call.

Cc1cc(Cl)ccc1OCCCC(=O)NO	none (no result: cytoskel mod)
C=CCOc1c(Cl)cc(/C=N/O)cc1OC	CYP2C19 inh 98 (no result: E-sel TNF inh)
O=S(=O)(c1ccccc1)N1CCC(n2nnc3cc(F)ccc32)CC1	none
COc1cccc(Cn2c(Oc3ccccc3)nc3c2c(=O)n(C)c(=O)n3C)c1	CYP2C9 inhib 85 (no result: cytoskel mod)
Nc1nc(N)nc(-c2ccc(Oc3ccccc3)cc2)n1	CYP2C9 inhib 51.3
ON1C(c2ccccc2)CC2(O)c3nonc3CCC12 (configuration not stated)	none
O=C(NNS(=O)(=O)c1ccccc1)c1cnn(-c2ccccc2)c1-n1cccc1	none
N#Cc1ccsc1NC(=O)CSc1ncnc2ccccc12	CYP2C9 inhib 64
COc1cc(S(=O)(=O)N(Cc2cccs2)CC2CCCO2)ccc1-n1cnnn1 (configuration not stated)	none
COC(=O)C(CC(C)C)NC(=O)CSc1nc(-c2ccccc2)c(C#N)c(=O)[nH]1 (configuration not stated)	CYP2C19 inh 65, CYP2C9 inhib 88
NC(=S)Nc1nc2ccccc2[nH]c1=O	none
CC1Cc2ccccc2N1C(=O)CSc1nnc(-c2ccc(S(=O)(=O)N3CCCC3)cc2)o1 (configuration not stated)	CYP2C19 inh 65.9, CYP2C9 inhib 88.1
O=C(CCCn1c(=O)c2sccc2n(CC(=O)NCc2ccco2)c1=O)NCc1ccco1	none
CCOc1ccc(C(CC(=O)O)NC(=O)c2ccco2)cc1OC (configuration not stated)	none
Nc1nc(SCc2ccccc2Cl)[nH]c(=O)c1-c1ccccc1	none (no result: CYP2C19 act, CYP2C9 activ, CYP2C19 inh, CYP2C9 inhib)
CCSc1ccccc1C(=O)Nc1cccc(OC)c1	none
COc1cc2c(cc1OC)C1=NC(=O)CN1C(SCc1ccc(C)cc1)=N2	none
Cc1cc(NC(=O)CCC(=O)N(c2cccnc2)C(C(=O)NC2CCCC2)c2ccccc2F)no1 (configuration not stated)	none (no result: CYP2C19 act, CYP2C9 activ, CYP2C19 inh, CYP2C9 inhib)
COc1ccc(-c2noc(C3CCCN(C(=O)CCc4ccccc4)C3)n2)cc1 (configuration not stated)	CYP2C9 inhib 70
COC(=O)NCc1ccc(Cl)c(Cl)c1	CYP2C19 inh 64 (no result: cytoskel mod)
CCN(CC(=O)Nc1ccccc1C(=O)OC)S(=O)(=O)c1ccc(OC)cc1	CYP2C19 inh 65
c1ccc(C(c2ccccc2)c2nc(-c3cccnc3)no2)cc1	CYP2C19 inh 86.3, CYP2C9 inhib 96.3
O=C(CSCc1c(Cl)cccc1Cl)NCc1cccnc1	CYP2C19 inh 54
O=C(c1c(O)c2ccccc2oc1=O)C1CCCCC1	CYP2C9 inhib 65
Cn1c(SCCOc2ccccc2Cl)nnc1-c1ccncc1	CYP2C19 inh 97, CYP2C9 inhib 62
CC(C)c1nc(N2CCN(C(=O)c3ccccc3)CC2)c(C#N)c2c1COC(C)(C)C2	CYP2C19 inh 72, CYP2C9 inhib 81
CCc1nc(SCC(=O)N2CCC(Cc3ccccc3)CC2)c2c(=O)n(C)c(=O)n(C)c2n1	none
CC(C)CCn1c(Oc2ccccc2Cl)nc2c1c(=O)n(C)c(=O)n2C	CYP2C9 inhib 85
O=C(CSc1nccn1-c1ncc(C(F)(F)F)cc1Cl)c1ccc(Br)cc1	CYP2C19 inh 93, CYP2C9 inhib 62
Cn1c(SCC(=O)N2CCCc3ccccc32)nnc1-c1ccco1	none (no result: E-sel TNF inh)
CCOC(=O)C(NC(=O)c1ccccc1)(N1CCOCC1)C(F)(F)F (configuration not stated)	none
CCOCC(=O)N(CC)Cc1ccccc1	none (no result: CYP2C19 act, CYP2C9 activ, CYP2C19 inh, cytoskel mod, CYP2C9 inhib)
COCCCNc1nc(-c2ccncc2)nc2ccccc12	CYP2C19 inh 78, CYP2C9 inhib 71
CN(C)c1nc(N(C)C)nc(N2CC(CCl)OC2=N)n1 (configuration not stated)	none (no result: CYP2C19 act, CYP2C9 activ, CYP2C19 inh, cytoskel mod, CYP2C9 inhib)
COc1cccc2cc(-c3nnc(SCC(=O)Nc4cc(C(F)(F)F)ccc4Cl)n3N)oc12	none
COc1ccccc1NC(=O)c1nnn(Cc2ccccc2)c1NC(=O)C(F)(F)F	CYP2C9 inhib 71
COc1ccc(S(=O)(=O)NCc2ccc(C)cc2)cc1	CYP2C19 inh 99
O=C(CN(C1CCCCC1)S(=O)(=O)c1ccc(F)cc1)NCc1ccncc1	CYP2C19 inh 86, CYP2C9 inhib 83
CCN(CC)CCCNC(=O)CSc1nc(-c2ccc(F)cc2)cc(C(F)(F)F)n1	none (no result: CYP2C19 act, CYP2C9 activ, CYP2C19 inh, cytoskel mod, CYP2C9 inhib)
